3T3 cytotox = cytotoxic compounds in NIH 3T3 cells. NIH 3T3 viability, CellTiter-Glo ATP luminescence, 48-72 h. Potency, µM (top dose mostly 96.7 µM), actives largely listed as inhibitors. 94,000 tested, 4.3% active; note: nearly all actives have a fitted effect of over 55% in size
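ATP-dependent luminescence (CellTiter-Glo) served as the viability signal for NIH 3T3 cells treated with compound for 48 or 72 hr at 37 °C.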
hNpr1 antagonist = antagonists of human natriuretic peptide receptor Npr1; P16066; HEK293 hNpr1 GloSensor cGMP, ANP-stimulated luminescence; Potency, µM (highest dose often 46.3 µM), most hits filed as inhibitors; 76,000 tested, 1.6% active; AID 1347048; calls by dose curve; note: nearly all actives have a fitted effect of over 60% in size
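HEK293 cells stably expressing human Npr1 and cGMP GloSensor pGS-40F, loaded 2 h with 2% GloSensor reagent, given compound 30 min at room temperature. Luminescence read before and 20 min after 0.1 nM hNppA.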
HEK cytotox = cytotoxic compounds in HEK 293 cells; HEK 293 viability, ATP luminescence (CellTiter-Glo), 48-72 h; Potency, µM (top dose mostly 115 µM), hits mostly inhibitors; 94,000 tested, 6.6% active; note: nearly all actives have a fitted effect of over 60% in size
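Viability of HEK 293 cells, plated at 250 cells/well, was judged by cellular ATP after compound treatment for 48 or 72 hr. Luminescence was imaged 10 min after CellTiter-Glo addition at room temperature.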
Luciferase inh = blocks purified firefly luciferase enzyme activity | 76,000 tested, 2.5% active | Potency, µM (highest dose often 115 µM), most hits filed as inhibitors | purified P. pyralis luciferase, luminescence, biochemical; note: nearly all actives have a fitted effect of over 65% in size
Target sequence (P08659 whole entry, looked up): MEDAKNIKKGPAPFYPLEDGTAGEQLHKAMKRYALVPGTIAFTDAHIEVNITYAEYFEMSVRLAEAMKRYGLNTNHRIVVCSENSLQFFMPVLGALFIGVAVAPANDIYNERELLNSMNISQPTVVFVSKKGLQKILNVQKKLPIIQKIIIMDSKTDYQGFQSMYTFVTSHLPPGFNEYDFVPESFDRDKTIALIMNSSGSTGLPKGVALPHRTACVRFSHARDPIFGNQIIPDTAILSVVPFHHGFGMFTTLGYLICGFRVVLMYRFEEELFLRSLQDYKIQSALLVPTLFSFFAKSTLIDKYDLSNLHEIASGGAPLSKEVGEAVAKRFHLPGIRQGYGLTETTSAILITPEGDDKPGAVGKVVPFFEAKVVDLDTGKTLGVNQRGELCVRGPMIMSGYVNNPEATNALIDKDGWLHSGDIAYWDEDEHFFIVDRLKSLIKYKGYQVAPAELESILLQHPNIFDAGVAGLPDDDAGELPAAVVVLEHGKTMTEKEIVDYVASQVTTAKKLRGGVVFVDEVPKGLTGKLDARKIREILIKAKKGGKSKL
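Purified 10nM P. pyralis luciferase with 10uM D-luciferin and 10uM ATP in 50mM Tris acetate pH 7.5, 10mM Mg acetate, 0.01% Tween-20, 0.05% BSA. qHTS titration; luminescence read by CCD imager.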
A number is an active result; i = inactive; ? = inconclusive; nt = no result shown. In the library only some 11% were active in any assay of this set; here they are far more common. Unless noted, calls come from the whole dose curve; as a rule, active = well fitted curve in the direction sought with a large enough effect; inconclusive = small, poorly fitted or top-dose-only effect, or another doubt; inactive = no such curve, though single readings can be large; an effect the other way counts as inactive or inconclusive.

SMILES	3T3 cytotox	hNpr1 antagonist	HEK cytotox	Luciferase inh
Cc1ccc(Cn2c(C3CCN(C(=O)c4ccc(C(C)(C)C)cc4)CC3)n[nH]c2=O)cc1	28µM	?	25µM	i
Cc1ccc(-c2cc3c(=O)n(CCNC(=O)c4ccc(F)cc4)ccn3n2)c(C)c1	i	?	?	?
COc1ccc(CCN(C)C(=O)CC(c2cccc(F)c2)c2cn(C)c3ccccc23)cc1OC (centres undefined)	?	i	40µM	i
C=CCN(C)C(=O)[C@@H](C)C1CC[C@@]2(C)Cc3sc(NCCCC)nc3[C@@H](C)[C@@H]2[C@H]1O (some centres undefined)	35µM	i	?	?
CCCOc1cccc(-c2cc3c(cc2OC)C(CO)CC(C)(C)CO3)c1 (centres undefined)	32µM	nt	35µM	nt
COc1ccc(CN2CC3(CCN(C(=O)Nc4ccc(OC)c(OC)c4)CC3)C2=O)cc1	i	i	?	i
CNC(=O)CCn1ncc2cc(OCc3ccccc3-c3cc(Cl)ccc3OC)ccc21	?	i	?	i
Cc1noc(-c2cn(C3CCN(C(=O)c4ccc5[nH]ccc5c4)CC3)nn2)n1	i	i	i	i
COc1ccc(NC(=O)[C@@H]2C[C@H](c3ccc(F)cc3)N(Cc3csc(C)n3)C2)cc1	?	i	79.4µM	i
COC1CN(c2cccc(F)c2)C12CCN(C(=O)C1CCCCC1)CC2 (centres undefined)	i	i	28.2µM	i
CSc1ccc(-c2cccc(CN)c2)cc1	25µM	nt	?	nt
COc1ccc(-c2ccccc2NC(=O)C2CCCN(Cc3ccc(O)c(OC)c3)C2)cc1 (centres undefined)	?	i	?	i
CC(Cn1cccn1)C(=O)N1CCc2onc(-c3ccc(F)c(F)c3)c2C1 (centres undefined)	i	i	?	i
CCCc1noc(-c2ccn3c(CNC(=O)Cc4ccccc4Cl)nnc3c2)n1	i	i	i	i
COC1CCN(C(=O)COc2ccccc2)CC(=O)N(C)c2ccccc21 (centres undefined)	?	nt	i	nt
Cc1cc(OC2CN(Cc3ccc(C(F)(F)F)cc3)C2)ccc1F	?	i	?	i
O=C(C[C@@H]1O[C@H](CNCc2ccc(F)cc2)[C@@H](O)[C@H]1O)NCCN1CCOCC1	?	i	i	i
CCCN(C)C(=O)c1cn2cc(-c3cccc(Cl)c3)n(CC=C(C)C)c(=O)c2n1	40µM	i	28µM	i
Clc1ccccc1C1(c2ccnc(NC3CCC3)n2)CCNCC1	28µM	i	35µM	i
COC(=O)CNC(=O)C1CCCN1C(=O)c1cccc(-c2cccc(OC)c2)c1 (centres undefined)	?	nt	44.7µM	nt
COc1ccc(NC(=O)N2C[C@@H]3C[C@H](C2)c2ccc(NS(=O)(=O)c4ccc(NC(C)=O)cc4)c(=O)n2C3)cc1	i	i	i	i
O=C(C1CC1)N1CCC2(CC1)CCN(Cc1cccs1)c1ccccc1O2	?	i	35µM	i
CN(C)c1ncc2c(n1)C(C)(C(=O)Nc1ccncc1)CCC2 (centres undefined)	10µM	i	?	i
CCCN1CCC2(CCN(C(=O)c3ccccc3C)CC2)Oc2ccccc21	?	i	?	i
CC1=C[C@@H](CNC(=O)CCCC(=O)O)[C@H](C(C)C)C[C@H]1Cc1nc2ccccc2n1C	i	i	i	i
SMILES	3T3 cytotox	hNpr1 antagonist	HEK cytotox	Luciferase inh
COc1cc(-c2nc(CN3CCCC(CN)C3)c(C)o2)cc2c1OCO2 (centres undefined)	?	i	40µM	i
COCCN1CCN(C(=O)[C@@H]2Cc3cn(Cc4cc(C)on4)c4cccc(c34)[C@H](CC(C)C)N2)CC1	?	i	i	i
COc1ccc(CN2CCC(CO)(CN3CCCC3)CC2)cc1C	?	i	89µM	i
O=C1Cc2c(-c3ccccc3)n[nH]c2CN1CCOc1ccccc1	?	13µM	i	?
COc1ccc(C(=O)NCCn2ccn3nc(-c4cc(C)ccc4C)cc3c2=O)c(OC)c1	?	i	40µM	i
Cc1ccc(C2NC(=O)N(CC(=O)Nc3cc(F)cc(F)c3)C3=C2C(=O)OC3)cc1 (centres undefined)	?	i	?	i
COc1cccc(C(=O)NC2CCN(c3ccc4nnc(C)n4n3)CC2)c1	i	nt	i	nt
COc1ccc(Cl)cc1-c1ccc2c(c1)C(=O)N1CCN(C(=O)C3CCCCC3)C[C@@H]1C(=O)N2	44.7µM	i	?	i
CC(C)c1ccc(NC(=O)N[C@H]2CO[C@H]3[C@@H]2OC[C@H]3OC(=O)Nc2cccc(C(F)(F)F)c2)cc1	25µM	?	28µM	i
Cn1nc2n(c1=O)CCN(S(=O)(=O)c1ccccc1C(F)(F)F)CC2	i	i	i	i
COC[C@@H]1CN(Cc2ccc3cc[nH]c3c2)C[C@H]1c1nc(C)no1	i	i	i	i
O=C(NC1CCCN(c2cc(-c3ccccc3)[nH]n2)C1)c1ccc2[nH]ccc2c1 (centres undefined)	?	i	?	31.6µM
COCCN1CCN(C[C@@H]2C=C(C)[C@H](Cc3nnc(-c4ccc(N(C)C)cc4)o3)C[C@H]2C(C)C)CC1	?	i	32µM	i
COc1ccc2nc(C[C@@H]3C[C@@H](C(C)C)[C@H](CNC4CCCCC4)C=C3C)[nH]c2c1	22µM	i	28µM	i
Cc1cc(Cn2cc3c4c(cccc42)[C@H](CC(C)C)N[C@H](C(=O)NC2CCCC2)C3)no1	31.6µM	i	39.8µM	i
COc1ccc(CC(=O)NC2CCN(c3cc(-c4ccc(Cl)cc4)[nH]n3)C2)cc1 (centres undefined)	?	i	28µM	i
Cc1ccc(C2c3cc(OCc4nc(C(=O)NC5CC5)co4)ccc3CCN2C(=O)C2CC2)cc1 (centres undefined)	?	i	?	i
CNC(=O)[C@H]1CN(C(=O)NC2CCCC2)[C@]2(C)C(=O)N(CC3CC3)c3ccccc3[C@H]12	i	nt	?	nt
COc1ccc(Cl)cc1-c1ccc2c(c1)C(=O)N1CCN(C(=O)C3CC3)C[C@@H]1C(=O)N2	?	i	?	i
Cc1ccc(CN2CCc3oc(C)c(C(=O)N4CCSCC4)c3C2)cc1	i	i	?	i
COc1ccc(C2(C(=O)NCc3ccccc3)CCOCC2)cc1	i	nt	i	nt
Cc1ccc2nc(C3CCCN(Cc4cccc(-c5ccc(F)cc5F)c4)C3)[nH]c(=O)c2c1 (centres undefined)	?	i	?	i
CCCS(=O)(=O)N1CCC([C@H]2[C@@H](OC)C(=O)N2C(C)C)CC1	i	nt	i	nt
O=C(c1ccccc1Cl)N1CCC(C(=O)N2CCC(c3nc4ncccc4[nH]3)CC2)CC1	i	nt	i	nt
Cc1ccc(CN2CC3(Cc4ccccc4NC3=O)C2)cc1	i	nt	?	nt
Cc1noc(C)c1-c1cc2cc(C(C)C)oc2c(N2CCN(C)CC2)n1	?	i	?	i
COc1ccc(CC(=O)N[C@H]2C[C@@H](c3nc(-c4ccc(OC(F)(F)F)cc4)no3)N(C)C2)cc1	?	?	35µM	i
CCCCCNC(=O)C1CCCN1C(=O)c1cccc(-c2cccc(OC)c2)c1 (centres undefined)	?	nt	100µM	nt
COc1cc(C(=O)NC2CCN(c3cc(-c4ccccc4)[nH]n3)C2)cc(OC)c1OC (centres undefined)	i	i	?	i

Source: PubChem
